The list is not random: actives were taken first. Their share in the collection is about 4%.
TWEAK-Fn14 inh: inhibitors of TWEAK-Fn14 interaction signaling; TWEAK-stimulated Fn14 reporter cells, luciferase luminescence, 8 h; inhibition, % at 10 µM; 2% of 360,000 active; AID 1159606; in the data active means inhibition above about 50%
TRPM1 prom inh: reduces MITF-dependent TRPM1 promoter luciferase signal | 0.83% of 330,000 active | AID 488899 | inhibition, % at 12.5 µM | SK-MEL-5 TRPM1 promoter luciferase, 24 h;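 active means mean inhibition across replicates of 60% or more, whatever share of single replicates reaches that level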
Peg3 promoter: Peg3 promoter activity inhibition; 1.7% of 360,000 active; HeLa PEG-Prom luciferase reporter, luminescence, overnight; AID 588405; inhibition, % at 20 µM;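 active means inhibition of at least 50% at 20 µM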
LMP1 NFkB inh: reduces LMP1-driven NF-kappaB luciferase signal | LMP1-induced NF-kappaB luciferase reporter cells, luminescence | inhibition, % at 12.5 µM | 0.69% of 350,000 active | AID 504558; in the data active means inhibition above about 41%;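 further: 0% = neutral control wells and 100% = reference inhibitor control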
TROY signal inh: blocks TROY-dependent signaling in reporter cells | 0.98% of 360,000 active | Q293 LMP1-TROYcd NF-kB luciferase reporter, 4 h | AID 1347056 | inhibition, % at 10 µM;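 active means compounds whose plate-normalised and pattern-corrected inhibition of the luciferase reporter signal at the single screening dose is 50% or more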
HIF-2a block: inhibitors of HIF-2a | 0.72% of 360,000 active | AID 624352 | inhibition, % at 18.8 µM | 786-0 RCC cells HIF-2a reporter, luciferase luminescence, overnight;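 active means inhibition of the luminescence signal of 40% or more relative to plate controls, in a single-dose primary screen at 18.75 µM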
* hit, by the source's call; · = no result given.

SMILES	TWEAK-Fn14 inh	TRPM1 prom inh	Peg3 promoter	LMP1 NFkB inh	TROY signal inh	HIF-2a block
O=C(NCCCN1CCOCC1)c1ccc2c(c1)N(Cc1cccc(Cl)c1)C(=O)CS2	-7.4	3.0	19.4	-8.6	8.6	14.6
C=CC(=O)N=c1sc2ccccc2n1-c1ccccc1	23.4	50.9	97.7*	-12.4	37.9	-37.6
CCOc1ccccc1N=NC1C(=O)N(C(N)=S)N=C1C (stereo not given)	-21.1	13.1	6.0	-2.6	-27.5	-6.4
O=C(/C=C/c1cccs1)Nc1scc(-c2ccccc2)c1C(=O)O	60.5*	-25.5	-126.1	-1.4	14.6	-142.3
CCOC(=O)c1c(C)[nH]c(C)c1C(=O)CSc1nc2ccccc2n1CC	2.4	0.5	13.1	3.9	8.6	6.9
COc1ccc(CNC(=O)Nc2nc(C(N)Cc3ccc(C(F)(F)F)cc3)cs2)cc1 (stereo not given)	-3.0	·	95.4*	·	12.6	1.8
CCC(=O)Oc1oc(-c2ccccc2)nc1C=Nc1ccccc1OC	-7.0	25.8	5.3	-0.1	27.0	9.9
CC(C)C[C@H](N)c1nnc(S(=O)(=O)Cc2cccc(F)c2)o1	7.7	8.7	66.8*	-14.5	-2.5	18.9
Nc1nc2ccc(O)cc2s1	11.6	10.1	-6.9	-10.5	3.2	14.7
COc1cc(NC(=O)c2ccc(-c3cccc([N+](=O)[O-])c3)o2)ccc1NC(=O)C(C)C	-17.8	-4.4	78.3*	6.9	-1.9	-2.2
O=C(N/N=C/c1ccccc1C(=O)O)c1ccc(COc2cccc3cccnc23)cc1	0.3	2.8	-9.8	7.3	-10.7	-5.4
COc1ccc(-c2nnc(Nc3nc4c(OC)cccc4s3)o2)cc1	-19.5	-6.0	-23.9	9.8	-15.8	-325.6
Cc1cnc(C(=O)OCc2nc3ccccc3o2)cn1	17.4	·	-15.6	4.1	0.0	-4.8
O=C(Nc1ccc(OCC(F)(F)C(F)F)c(C(F)(F)F)c1)c1ccc(Cl)cc1	76.9*	67.6*	24.7	38.5	52.0*	-13.0
CC1Cc2ccccc2N1S(=O)(=O)c1cccc(C(=O)N2CCCCC2)c1 (stereo not given)	7.8	16.3	4.9	1.8	1.2	8.1
O=C(N/N=C/c1cc(Br)ccc1O)c1ccncc1	-18.9	76.4*	31.1	-1.9	-2.0	-0.7
CCC(Sc1nc2ccncc2[nH]1)C(=O)Nc1ccc(C)c(Cl)c1 (stereo not given)	0.5	14.3	85.3*	-5.1	-48.2	11.2
COC(=O)c1c(C)oc2ccc(N(C(=O)Oc3ccccc3)S(=O)(=O)c3ccc(Cl)c([N+](=O)[O-])c3)cc12	13.2	16.4	17.8	-93.8	33.6	11.0
CC(C)CCN1C(=O)c2ccc(C(=O)Nc3ccc(Br)cc3C(=O)O)cc2C1=O	-3.4	2.5	12.1	3.1	57.6*	11.1
CCCCn1c(NC(=O)c2ccc(Br)o2)c(S(=O)(=O)c2ccccc2)c2nc3ccccc3nc21	73.9*	10.0	30.8	7.0	71.3*	-5.9
O=C(Nc1ccc(Oc2cccc(C(F)(F)F)c2)nc1)c1ccco1	14.2	-5.3	7.6	6.2	7.7	9.2
Cc1ccc2c(NC(=O)c3ccc(Br)o3)cccc2n1	-2.9	-10.3	-9.8	-7.9	-19.5	-34.5
C[C@H](O)[C@@H]1C(=O)N2CCc3ccc(N4CCN(C)CC4)cc3[C@@H]2C[C@@H]1N(C)C(=O)c1cccnc1	-2.8	·	7.7	-7.1	12.1	-6.5
CC(C)N1C(=O)CCN(C=O)c2ccccc21	-24.9	-9.7	17.0	-0.6	-30.9	12.7
CCn1c2ccccc2c2nnc(SCCCn3c(=O)[nH]c4ccccc43)nc21	27.2	1.7	50.1*	11.1	31.6	27.2
CCCCc1ccc(S(=O)(=O)NC(=O)C2(C)CCN2C(=O)Cc2ccccc2)cc1 (stereo not given)	2.2	·	3.3	·	-13.0	6.2
O=c1c2cnn(-c3ccccc3)c2nc(-c2cccs2)n1-c1ccc(Cl)cc1	31.1	-2.4	-10.8	43.9*	6.8	-12.7
O=C(CCl)Nc1ccc(N2CCCCCC2)cc1	-4.8	-10.7	83.7*	-21.3	-14.8	5.1
O=C(NCC1COc2ccccc2O1)c1ccc(F)c(S(=O)(=O)N2CCOCC2)c1 (stereo not given)	-4.1	7.3	15.3	5.0	-0.9	-0.8
Cc1cc(C)c(OCC(=O)Nc2nnc(C3CC3)s2)c(C)c1	-1.9	13.4	-6.6	-4.7	-10.9	-4.4

From PubChem BioAssay
